From PubChem BioAssay (NCATS)
Results filed as inconclusive are left out. Calls of active or inactive are those of the source. Unless noted, calls follow the shape of the dose curve; as a rule, active = well fitted curve in the direction sought with a large enough effect; inconclusive = small, poorly fitted or top-dose-only effect, or another doubt; inactive = no such curve, though single readings can be large; an effect the other way counts as inactive or inconclusive.

Experiments:
[1] = qHTS for differential inhibitors of proliferation of Plasmodium falciparum line GB4 (AID 1816); settings: Potency: Plasmodium falciparum GB4 proliferation inhibition;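 also: potency is read from the fitted curve at half-maximal effect; parasite growth measured after 72 h incubation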
[2] = qHTS for differential inhibitors of proliferation of Plasmodium falciparum line 3D7 (AID 1876); also: potency is read from the fitted curve at half-maximal effect
[3] = qHTS for differential inhibitors of proliferation of Plasmodium falciparum line D10 (AID 1877);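 also: potency is read from the fitted curve at half-maximal effect; parasites grown with compound for 72 h before DNA staining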
[4] = qHTS for differential inhibitors of proliferation of Plasmodium falciparum line W2 (AID 1883); settings: Potency: Plasmodium falciparum W2 proliferation inhibition;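 also: potency is read from the fitted curve at half-maximal effect; parasites grown with compound for 72 h before lysis and staining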
[5] = qHTS for differential inhibitors of proliferation of Plasmodium falciparum line HB3 (AID 1886); settings: Potency: Plasmodium falciparum HB3 proliferation inhibition;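 also: potency is read from the fitted curve at half-maximal effect; parasites grown with compound for 72 h before SYBR Green readout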
[6] = molecular target: Ferritin light chain (Equus caballus) (UniProt P02791); test: qHTS Validation Assay for Identification of Novel General Anesthetics (AID 2323); also: series mostly up to about 77 µM; % is scaled to controls: 0 for no effect and ±100 for the full control effect
Procedure, shortened: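 Competitive displacement of the profluorescent anesthetic 1-AMA (50% saturated, PBS) from 10 uM apoferritin, 10 min, room temperature. Activity is normalized 380/535 nm fluorescence; concentration-response fitted with a four-parameter Hill equation.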

[7] = molecular target: ATP-dependent DNA helicase Q1 (Homo sapiens) (UniProt P46063); test: qHTS Validation Assay for Inhibitors of RecQ-Like Dna Helicase 1 (RECQ1) (AID 2353);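 also: plate controls were DMSO vehicle for no effect and enzyme-free control for full effect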
Procedure, shortened: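 50 nM RECQ1T1 preincubated 15 min with compound in Tris pH 8.0 buffer with MgCl2, DTT, Tween-20 and 2.5 ug/ml poly(dI-dC); started with 200 nM TAMRA/BHQ-2 forked duplex and 2 mM ATP. Unwinding read as fluorescence (525/598 nm), two reads 2 h apart.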

[8] = Validation screen for small molecules that induce DNA re-replication in MCF 10A normal breast cells (AID 463097); also: 0% is about no effect; nearly all actives have a fitted effect of over 60% in size
Procedure, shortened: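 Read-out is Hoechst total nuclear intensity by fluorescence scanning imager, flagging increased high-DNA-content nuclei. Compounds were incubated with MCF 10A cells for 48 hr (37 C, 5% CO2) before 40 min staining.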

[9] = Quantitative high throughput screen for delayed death inhibitors of the malarial parasite plastid, 96 hour incubation (AID 488745); also: potency is read from the fitted curve at half-maximal effect; nearly all actives have a fitted effect of over 70% in size
Procedure, shortened: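 Infected erythrocytes were added to compound in Albumax-supplemented RPMI 1640 at 0.1% parasitemia and 2% hematocrit (final), incubated 96 h at 37 C under 5% CO2, then luciferase reagent was added and luminescence measured.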

[10] = Quantitative high throughput screen for delayed death inhibitors of the malarial parasite plastid, 48 hour incubation (AID 488752); also: potency is read from the fitted curve at half-maximal effect; nearly all actives have a fitted effect of over 65% in size
Procedure, shortened: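 Readout is firefly luciferase luminescence from a reporter integrated into the parasite genome, with lower signal taken as inhibited growth. Infected red cells (0.1% parasitemia, 2% hematocrit final) are cultured with compound for one 48 h cycle at 37 C.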

[11] = molecular target: M-phase phosphoprotein 8 (Homo sapiens) (UniProt Q99549); test: qHTS Validation Assay for Inhibitors for MPP8 Chromodomain Interactions with Methylated Histone Tails (AID 488949);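 also: AlphaScreen signal from MPP8 chromodomain bound to biotinylated H3K9me3 peptide; top concentration of the series differs between compounds; % is scaled to controls: 0 for no effect and ±100 for the full control effect; nearly all actives have a fitted effect of over 55% in size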
Procedure, shortened: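 AlphaScreen proximity signal from streptavidin donor and Ni-chelate acceptor beads (10 ug/mL each) reported binding of MPP8 to trimethyl-K9 H3(1-18) peptide, both at 50 nM. The complex formed 30 min before a 30 min compound exposure at room temperature, in PBS pH 7.4.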

[12] = molecular target: Transient receptor potential cation channel subfamily V member 1 (Homo sapiens) (UniProt Q8NER1); test: HTS Assay for Compounds that Act as Enhancers of the Vanilloid Receptor 1 (AID 488979); also: 0% is about no effect
Procedure, shortened: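 Calcium influx kinetics via Fluo-8 (480/520 nm) in TRPV1-expressing cells, 2000/well cultured overnight at 35.5C. Compound-alone read 3 min (agonist phase), followed by EC20 capsaicin challenge for 2 min (enhancer phase).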

[13] = molecular target: Thyrotropin receptor (Homo sapiens) (UniProt P16473); test: qHTS Assay for Antagonists of the Thyroid Stimulating Hormone Receptor (AID 488980); also: series mostly up to about 58 µM; 0% is about no effect
Procedure, shortened: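 Inhibition of cAMP raised by EC80 TSH (4 nM final) was read by HTRF, with lysate cAMP competing against cAMP-d2 for cryptate antibody after 30 min at room temperature. The cells were transfected HEK293 held in phosphodiesterase inhibitor RO 20-1724 at 70 uM.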

[14] = molecular target: Thyrotropin-releasing hormone receptor (Homo sapiens) (UniProt P34981); test: qHTS for Small Molecule Agonists and Allosteric Enhancers of Human TRH Receptor: Validation Screen for Agonists (AID 493127;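 active = calcium activation more than 3 SD above the typical response in the agonist read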;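 also: intracellular calcium rise by fluo-8 fluorescence before TRH EC20 addition; 0% is about no effect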); settings: TRH receptor agonist cell assay; at 2 µM; stronger effect = higher value
Procedure, shortened: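 Cells 2000/well, 10% FCS, 18 h 33.5C/5% CO2 → fluo-8 Ca dye, RT 30 min–1.5 h → FDSS baseline 10 × 1 s → compound added → 230 cycles (1 s/cycle) agonist mode. TRH controls.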

[15] = molecular target: Galactokinase (Homo sapiens) (UniProt P51570); test: qHTS Validation Assay for Inhibitors of Human Galactokinase (GALK) (AID 493189); also: 0% is about no effect
Procedure, shortened: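 Inhibition was measured as remaining ATP, detected by luciferase luminescence after a 1 h room-temperature reaction. Final conditions: 5 nM GALK, 100 uM galactose, 35 uM ATP, pH 8.0 HEPES buffer.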

[16] = Validation screen for small molecules that induce DNA re-replication in SW480 colon adenocarcinoma cells (AID 504364); also: 0% is about no effect
Procedure, shortened: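 250 cells/well; compound pinned in; 48 hr, 37 C, 5% CO2; Hoechst added, 40 min; nuclear fluorescence imaged, 405 ex / 500-530 em; re-replication scored as increase in high-intensity nuclei.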

[17] = molecular target: DNA dC->dU-editing enzyme APOBEC-3G (Homo sapiens) (UniProt Q9HC16); test: qHTS for inhibitors of Vif-A3G interactions: Validation (AID 588379); also: 0% is about no effect
Procedure, shortened: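 HeLa cells stably expressing Vif and A3G-eYFP, 700 cells/well, incubated overnight at 37 deg C, then exposed to compound overnight at 37 deg C. Inhibition of Vif-mediated degradation read as increased yellow fluorescence (Ex 488/Em 500-530) by laser-scanning cytometry.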

[18] = molecular target: Voltage-gated inwardly rectifying potassium channel KCNH2 (Homo sapiens) (UniProt Q12809); test: qHTS Assay for Small Molecule Inhibitors of the Human hERG Channel Activity (AID 588834);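 also: top concentration of the series differs between compounds; % is scaled to controls: 0 for no effect and ±100 for the full control effect; lower thallium flux fluorescence means stronger hERG block; nearly all actives have a fitted effect of over 50% in size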
Procedure, shortened: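 Kinetic FDSS fluorescence; U2OS + hERG BacMam (~100 virus particles/cell); FluxOR Tl+ flux; ~10 min cpd; AC50 (Hill).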

[19] = system: Zika virus NS2B-NS3 protease; test: Primary screen GU AMC qHTS for Zika virus inhibitors (AID 1347154);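 also: 0% = no-inhibitor control and -100% = no-enzyme control; nearly all actives have a fitted effect of over 70% in size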
Procedure, shortened: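 Fluorogenic AMC-substrate cleavage by noncovalent NS2B-NS3 protease complex (25 nM, pH 8.0 Tris buffer with Tween 20) followed for 15 minutes at room temperature (~20% conversion). Percent inhibition from ex340/em450 signal change, fitted by 4-parameter Hill equation.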

[20] = Primary qHTS for small molecule stabilizers of the endoplasmic reticulum resident proteome: Secreted ER Calcium Modulated Protein (SERCaMP) assay (AID 1508630); also: % is scaled to controls: 0 for no effect and ±100 for the full control effect
Procedure, shortened: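 GLuc-SERCaMP-expressing SH-SY5Y cells, pretreated 16 h with compound, are challenged with thapsigargin to empty ER calcium stores; after 4 h, coelenterazine is added directly to the medium and luminescence is imaged.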

Sequence of Transient receptor potential cation channel subfamily V member 1 (Homo sapiens) (Q8NER1 whole entry, looked up): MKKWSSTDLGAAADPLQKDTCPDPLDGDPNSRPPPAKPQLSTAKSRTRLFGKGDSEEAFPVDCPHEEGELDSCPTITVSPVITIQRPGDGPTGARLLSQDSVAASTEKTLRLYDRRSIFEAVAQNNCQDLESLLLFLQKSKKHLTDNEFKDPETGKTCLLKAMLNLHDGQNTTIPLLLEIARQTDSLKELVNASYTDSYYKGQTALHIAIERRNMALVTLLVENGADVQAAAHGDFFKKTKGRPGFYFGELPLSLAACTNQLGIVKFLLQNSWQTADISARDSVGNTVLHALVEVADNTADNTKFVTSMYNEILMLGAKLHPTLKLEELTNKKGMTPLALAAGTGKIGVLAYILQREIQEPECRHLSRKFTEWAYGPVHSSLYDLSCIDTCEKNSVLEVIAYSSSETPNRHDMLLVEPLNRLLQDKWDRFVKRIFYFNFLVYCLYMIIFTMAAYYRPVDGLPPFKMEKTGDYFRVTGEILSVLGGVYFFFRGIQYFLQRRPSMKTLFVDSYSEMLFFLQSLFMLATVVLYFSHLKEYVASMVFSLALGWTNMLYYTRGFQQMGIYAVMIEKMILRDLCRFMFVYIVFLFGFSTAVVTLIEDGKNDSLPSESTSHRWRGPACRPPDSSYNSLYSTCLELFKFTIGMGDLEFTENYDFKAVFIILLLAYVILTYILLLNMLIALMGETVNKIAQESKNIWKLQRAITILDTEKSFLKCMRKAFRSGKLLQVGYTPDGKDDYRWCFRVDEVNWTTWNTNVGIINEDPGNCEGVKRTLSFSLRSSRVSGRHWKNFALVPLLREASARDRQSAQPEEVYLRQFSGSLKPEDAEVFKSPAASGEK
Sequence of Galactokinase (Homo sapiens) (P51570 whole entry, looked up): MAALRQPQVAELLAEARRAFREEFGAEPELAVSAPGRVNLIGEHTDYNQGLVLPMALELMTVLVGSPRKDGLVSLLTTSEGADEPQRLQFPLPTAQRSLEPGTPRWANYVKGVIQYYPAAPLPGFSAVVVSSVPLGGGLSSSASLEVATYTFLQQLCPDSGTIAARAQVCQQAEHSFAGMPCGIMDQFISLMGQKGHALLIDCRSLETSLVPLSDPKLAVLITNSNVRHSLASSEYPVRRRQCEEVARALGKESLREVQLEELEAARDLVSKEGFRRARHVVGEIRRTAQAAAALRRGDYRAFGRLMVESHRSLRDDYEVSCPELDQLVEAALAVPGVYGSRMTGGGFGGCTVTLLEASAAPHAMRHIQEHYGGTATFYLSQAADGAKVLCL
Sequence of Thyrotropin receptor (Homo sapiens) (P16473 whole entry, looked up): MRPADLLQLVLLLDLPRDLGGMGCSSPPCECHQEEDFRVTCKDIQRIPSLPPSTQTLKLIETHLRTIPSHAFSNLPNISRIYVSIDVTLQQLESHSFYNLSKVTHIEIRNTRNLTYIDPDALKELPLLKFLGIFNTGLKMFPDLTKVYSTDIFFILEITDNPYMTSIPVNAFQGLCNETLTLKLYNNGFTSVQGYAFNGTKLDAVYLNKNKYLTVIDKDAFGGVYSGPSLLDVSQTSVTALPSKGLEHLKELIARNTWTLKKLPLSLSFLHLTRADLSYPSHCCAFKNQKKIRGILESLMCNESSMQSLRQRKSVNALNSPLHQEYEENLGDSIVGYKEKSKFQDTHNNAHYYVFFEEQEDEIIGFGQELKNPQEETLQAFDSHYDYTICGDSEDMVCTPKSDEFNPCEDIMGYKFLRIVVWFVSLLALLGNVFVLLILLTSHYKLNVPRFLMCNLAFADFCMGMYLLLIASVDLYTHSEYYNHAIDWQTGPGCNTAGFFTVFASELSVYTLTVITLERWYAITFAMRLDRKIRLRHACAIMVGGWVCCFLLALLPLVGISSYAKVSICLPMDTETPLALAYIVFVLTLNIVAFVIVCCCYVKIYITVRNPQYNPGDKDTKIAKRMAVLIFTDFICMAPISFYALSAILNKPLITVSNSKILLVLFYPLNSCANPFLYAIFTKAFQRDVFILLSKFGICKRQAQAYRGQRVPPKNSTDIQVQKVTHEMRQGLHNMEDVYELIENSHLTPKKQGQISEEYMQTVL
Sequence of ATP-dependent DNA helicase Q1 (Homo sapiens) (P46063 whole entry, looked up): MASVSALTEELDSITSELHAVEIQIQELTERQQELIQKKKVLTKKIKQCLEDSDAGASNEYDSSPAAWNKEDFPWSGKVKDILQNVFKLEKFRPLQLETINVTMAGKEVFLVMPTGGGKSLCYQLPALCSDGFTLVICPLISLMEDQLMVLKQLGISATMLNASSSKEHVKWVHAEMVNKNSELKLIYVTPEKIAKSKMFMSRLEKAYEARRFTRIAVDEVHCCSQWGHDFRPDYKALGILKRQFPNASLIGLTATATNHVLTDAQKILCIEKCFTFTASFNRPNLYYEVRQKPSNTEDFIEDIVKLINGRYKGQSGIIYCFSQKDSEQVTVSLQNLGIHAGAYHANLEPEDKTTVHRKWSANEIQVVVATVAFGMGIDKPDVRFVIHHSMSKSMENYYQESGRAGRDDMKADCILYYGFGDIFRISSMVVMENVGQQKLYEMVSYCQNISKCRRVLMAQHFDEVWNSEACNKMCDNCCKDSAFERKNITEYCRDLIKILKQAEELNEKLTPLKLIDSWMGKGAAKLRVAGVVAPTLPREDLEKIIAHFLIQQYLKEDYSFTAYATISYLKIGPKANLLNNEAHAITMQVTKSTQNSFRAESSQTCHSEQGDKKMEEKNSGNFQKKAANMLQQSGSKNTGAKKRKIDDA
Sequence of Ferritin light chain (Equus caballus) (P02791 2-175 limits assumed): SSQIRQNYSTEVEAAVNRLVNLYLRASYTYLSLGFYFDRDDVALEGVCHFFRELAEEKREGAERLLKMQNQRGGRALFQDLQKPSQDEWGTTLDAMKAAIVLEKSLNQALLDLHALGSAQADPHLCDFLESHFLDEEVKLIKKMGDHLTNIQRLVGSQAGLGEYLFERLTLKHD
Sequence of Thyrotropin-releasing hormone receptor (Homo sapiens) (P34981 whole entry, looked up): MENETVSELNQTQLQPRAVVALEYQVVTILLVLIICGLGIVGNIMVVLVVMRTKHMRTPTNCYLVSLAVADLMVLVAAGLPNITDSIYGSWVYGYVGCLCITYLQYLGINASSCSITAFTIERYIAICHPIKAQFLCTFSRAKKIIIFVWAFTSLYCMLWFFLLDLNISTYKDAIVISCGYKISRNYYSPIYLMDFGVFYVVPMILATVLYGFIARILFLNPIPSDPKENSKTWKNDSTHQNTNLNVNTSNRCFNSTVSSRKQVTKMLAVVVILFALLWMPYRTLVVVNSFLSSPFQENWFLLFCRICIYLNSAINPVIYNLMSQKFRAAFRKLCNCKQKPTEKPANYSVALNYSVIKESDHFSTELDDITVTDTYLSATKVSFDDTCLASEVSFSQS
Sequence of Voltage-gated inwardly rectifying potassium channel KCNH2 (Homo sapiens) (Q12809 whole entry, looked up): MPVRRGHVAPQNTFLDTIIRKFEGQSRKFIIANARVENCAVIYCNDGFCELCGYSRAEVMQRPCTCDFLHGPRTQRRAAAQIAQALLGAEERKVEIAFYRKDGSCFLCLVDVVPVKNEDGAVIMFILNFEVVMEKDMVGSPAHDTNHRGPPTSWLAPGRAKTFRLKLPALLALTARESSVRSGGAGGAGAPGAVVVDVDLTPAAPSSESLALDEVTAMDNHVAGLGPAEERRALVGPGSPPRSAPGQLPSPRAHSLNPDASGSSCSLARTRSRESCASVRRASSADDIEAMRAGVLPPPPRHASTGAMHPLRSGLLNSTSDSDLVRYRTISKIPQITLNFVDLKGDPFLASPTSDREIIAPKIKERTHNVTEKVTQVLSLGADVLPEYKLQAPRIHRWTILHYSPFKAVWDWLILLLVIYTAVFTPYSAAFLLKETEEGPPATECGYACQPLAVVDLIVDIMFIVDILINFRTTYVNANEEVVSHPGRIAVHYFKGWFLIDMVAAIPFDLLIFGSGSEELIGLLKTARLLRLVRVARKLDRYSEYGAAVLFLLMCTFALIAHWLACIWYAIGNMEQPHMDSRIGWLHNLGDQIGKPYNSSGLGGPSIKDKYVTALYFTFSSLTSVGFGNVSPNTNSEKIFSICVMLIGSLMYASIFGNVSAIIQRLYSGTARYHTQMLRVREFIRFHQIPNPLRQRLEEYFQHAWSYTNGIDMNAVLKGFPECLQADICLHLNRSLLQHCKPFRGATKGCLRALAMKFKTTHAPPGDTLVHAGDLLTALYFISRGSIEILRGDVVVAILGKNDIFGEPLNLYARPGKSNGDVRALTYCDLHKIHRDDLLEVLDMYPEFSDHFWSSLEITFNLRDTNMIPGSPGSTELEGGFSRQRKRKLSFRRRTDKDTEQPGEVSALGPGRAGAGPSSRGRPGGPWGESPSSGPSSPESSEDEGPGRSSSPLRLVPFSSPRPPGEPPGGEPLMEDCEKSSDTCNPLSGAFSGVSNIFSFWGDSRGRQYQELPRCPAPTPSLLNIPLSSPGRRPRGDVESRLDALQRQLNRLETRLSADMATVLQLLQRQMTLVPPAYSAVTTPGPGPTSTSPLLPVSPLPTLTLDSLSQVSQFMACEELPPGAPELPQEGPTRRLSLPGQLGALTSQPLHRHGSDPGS
Sequence of DNA dC->dU-editing enzyme APOBEC-3G (Homo sapiens) (Q9HC16 whole entry, looked up): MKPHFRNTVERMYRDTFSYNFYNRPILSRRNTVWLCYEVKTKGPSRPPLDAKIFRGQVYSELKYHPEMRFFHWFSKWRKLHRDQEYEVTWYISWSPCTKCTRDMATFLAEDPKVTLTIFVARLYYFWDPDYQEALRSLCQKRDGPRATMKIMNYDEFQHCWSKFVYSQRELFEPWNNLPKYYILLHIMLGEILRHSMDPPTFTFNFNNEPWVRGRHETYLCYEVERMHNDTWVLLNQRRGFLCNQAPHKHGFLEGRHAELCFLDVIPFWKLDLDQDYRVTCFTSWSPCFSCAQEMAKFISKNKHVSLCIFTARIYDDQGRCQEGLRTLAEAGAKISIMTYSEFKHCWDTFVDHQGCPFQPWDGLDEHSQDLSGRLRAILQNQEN

COC(=O)c1c(-c2cc(OC)c(OC)c(OC)c2)c2ccnc(OCc3ncccn3)c2c(=O)n1Cc1ccnc(C)c1
active: Potency [1] 4.47 µM | Potency [2] 2 µM | Potency [3] 4.47 µM | Potency [4] 2.51 µM | Potency [5] 2.82 µM | Potency [9] 5.86 µM | Potency [10] 9.28 µM
inactive: outcome [6] | Potency [7] | Potency [8] | Potency [11] | outcome [12] | outcome [13] | activation [14] 0.438% | outcome [15] | outcome [16] | Potency [17] | Potency [18] | Potency [19] | Potency [20]
